Compound activity (PubChem)
SMN2 splice up: enhancers of SMN2 splice variant expression; Potency, µM (highest dose often 46.1 µM), usual class: activators; hit rate 2.8% among 210,000; HEK293 SMN2-luciferase splicing reporter, luminescence, 30-36 h; note: nearly all actives have a fitted effect of over 55% in size
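HEK293 cells carry an SMN2 […]–luciferase reporter in which exon 7 inclusion puts luciferase in frame. Cells were plated 10-12 h before compound addition, then incubated 30-36 h at 37C. ONE-Glo luminescence was read; sodium butyrate at 4.5 mM final served as control.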
Rab9 promoter act: Rab9 promoter activation; AID 485297; Potency, µM (highest dose often 9.22 µM), actives largely listed as activators; Huh7 Rab9 promoter-luciferase reporter, luminescence, 24 h; hit rate 2.8% among 320,000; note: nearly all actives have a fitted effect of over 60% in size
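Cell-based reporter: Huh7 stable for Rab9 promoter-driven luciferase, plated in reduced-serum medium with 10% FBS at 1500 cells/well, compound-treated 24 h at 37 °C, luminescence read after 10 min reagent.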
ELG1 genotoxic: induces genotoxicity in HEK293T cells with luciferase-tagged ELG1 | hit rate 1.3% among 330,000 | HEK293T ELG1-luciferase reporter, luminescence, 16 h | Potency, µM (highest dose often 46 µM), actives largely listed as activators; note: nearly all actives have a fitted effect of over 60% in size
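ELG1-luciferase HEK293T cells, 2,000/well; compound pinned in; 16 hr, 37 °C, 5% CO2; ONE-Glo, 30 min RT; luminescence on CCD imager.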
FLuc modulator: inhibits or activates purified firefly luciferase, miR-21 counter-screen. P08659. purified FLuc, Km substrates, luminescence inhibition. Potency, µM (series often up to 57.5 µM), actives largely listed as inhibitors. hit rate 6.9% among 360,000; note: nearly all actives have a fitted effect of over 55% in size
Target sequence (P08659 whole entry, looked up): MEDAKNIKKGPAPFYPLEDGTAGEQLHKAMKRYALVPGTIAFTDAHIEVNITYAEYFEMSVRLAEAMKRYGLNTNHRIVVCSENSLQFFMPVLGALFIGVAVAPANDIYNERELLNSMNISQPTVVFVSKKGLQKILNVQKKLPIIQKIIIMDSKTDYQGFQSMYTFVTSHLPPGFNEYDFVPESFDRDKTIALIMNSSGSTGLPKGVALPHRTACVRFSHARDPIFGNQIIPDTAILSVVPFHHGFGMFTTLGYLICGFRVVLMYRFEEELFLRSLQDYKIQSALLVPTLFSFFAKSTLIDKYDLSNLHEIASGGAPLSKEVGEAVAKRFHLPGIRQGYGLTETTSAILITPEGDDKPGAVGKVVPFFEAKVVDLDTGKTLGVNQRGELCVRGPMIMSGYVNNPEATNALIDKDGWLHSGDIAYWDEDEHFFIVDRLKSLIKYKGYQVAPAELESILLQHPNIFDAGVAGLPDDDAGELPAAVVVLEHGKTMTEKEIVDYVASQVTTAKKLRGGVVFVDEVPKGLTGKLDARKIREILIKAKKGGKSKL
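Purified P. pyralis luciferase (10nM final) with 10uM D-luciferin and 10uM ATP (Km levels) in 50mM Tris acetate pH 7.5, 10mM Mg acetate, 0.01% Tween-20, 0.05% BSA; qHTS 6-point titration, ~60 µM downward; luminescence read.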
Luc counter: counter-screen: inhibitors of Kinase-Glo firefly luciferase; Kinase-Glo luciferase, ATP luminescence, 8 min; Potency, µM (highest dose often 38.3 µM), usual class: inhibitors; Q27757; hit rate 0.28% among 200,000; note: nearly all actives have a fitted effect of over 60% in size
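Inhibition of Kinase-Glo luciferase light generation was assessed at 10 uM ATP in pH 7.2 imidazole buffer, with luminescence measured after eight minutes at ambient temperature.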
NPC1 promoter act: NPC1 promoter activation; Huh7 NPC1 promoter luciferase reporter, 24 h; Potency, µM (doses to about 9.22 µM), hits mostly activators; hit rate 2.4% among 320,000; note: nearly all actives have a fitted effect of over 60% in size
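In 1536-well qHTS, Huh7 cells harboring an NPC1 promoter–luciferase construct received compound for 24 h; activation was quantified by luminescence following luciferase reagent addition.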
Of the large screens only hits and unclear results are named; the others gave an inactive call. Sampled rows, rich in hits. Any-hit rate of the full collection: about 7.4%. Calls come from the whole dose curve; as a rule, active = well fitted curve in the direction sought with a large enough effect; inconclusive = small, poorly fitted or top-dose-only effect, or another doubt; inactive = no such curve, though single readings can be large; an effect the other way counts as inactive or inconclusive.

NC(=O)CSc1nc2sc(-c3ccccc3)cc2c(=O)n1N	FLuc modulator inconclusive
O=C(O)CSc1nc2ccccc2[nH]1	none
COc1cccc(C(=O)c2cn(CC(=O)NCc3ccccc3Cl)c3nc(C)ccc3c2=O)c1	none (no result: SMN2 splice up, Rab9 promoter act, ELG1 genotoxic, Luc counter, NPC1 promoter act)
O=C(NCc1ccccc1)c1ccc2c(=O)[nH]c3c(C(=O)NCC4CCCO4)sc(=S)n3c2c1 (configuration not stated)	FLuc modulator 27µM
O=Cc1c(-c2ccccc2)cc2oc3ccccc3cc1-2	Rab9 promoter act 3.5µM, ELG1 genotoxic 3.7µM, FLuc modulator 0.76µM (no result: SMN2 splice up, Luc counter)
Cc1ccccc1C(=O)NCCCc1ccccc1	SMN2 splice up 13µM, FLuc modulator inconclusive
Cc1ccc(NC(=O)c2c(C)nc3ccccn23)cc1C	SMN2 splice up 13µM, Rab9 promoter act 1.8µM, FLuc modulator 8.5µM, NPC1 promoter act 3.2µM
CCOC(=O)c1cnn(C(=O)c2ccccc2)c1N	FLuc modulator 19µM
O=C(O)/C=C\C(=O)Nc1ccc2c(c1)-c1ccccc1C2	none (no result: Rab9 promoter act, ELG1 genotoxic, FLuc modulator, NPC1 promoter act)
CC(C)Cn1nnnc1S(=O)(=O)CCc1ccccc1	none (no result: Rab9 promoter act, ELG1 genotoxic, FLuc modulator, NPC1 promoter act)
CCc1nn(CC(=O)NCc2cccc(OC)c2OC)c(=O)c2cc3occc3n12	none (no result: Rab9 promoter act, ELG1 genotoxic, Luc counter, NPC1 promoter act)
COC(=O)c1ccc(COC(=O)c2cccnc2Cl)cc1	ELG1 genotoxic inconclusive, FLuc modulator inconclusive (no result: SMN2 splice up, Luc counter)
O=C(CCCOc1ccc(Cl)cc1)Nc1cccc(C(=O)O)c1	FLuc modulator 17µM (no result: SMN2 splice up)
Cc1nnc(N/N=C/c2cccc(OCc3ccc(Cl)c(Cl)c3)c2)n1N	Rab9 promoter act inconclusive, FLuc modulator 17µM
Brc1ccc(-c2csc(-c3ccncc3)n2)cc1	SMN2 splice up inconclusive, Rab9 promoter act inconclusive, ELG1 genotoxic inconclusive, FLuc modulator 4.8µM
c1ccc2c(N3CCNCC3)nc(-c3ccoc3)nc2c1	none (no result: Rab9 promoter act, ELG1 genotoxic, FLuc modulator, NPC1 promoter act)
CCc1cccc2c(-c3ccccc3)c3c(nc12)OCC3	none (no result: Rab9 promoter act, ELG1 genotoxic, FLuc modulator, NPC1 promoter act)
COC/C=C/C1=CC2=CC(=O)C(C)(OC(=O)c3ccc(Cl)nc3)C(=O)C2=CO1 (configuration not stated)	none (no result: Rab9 promoter act, ELG1 genotoxic, FLuc modulator, NPC1 promoter act)
O=c1c2ccccc2cnn1CCOc1ccccc1	Rab9 promoter act 0.1µM, ELG1 genotoxic inconclusive, FLuc modulator 0.3µM, Luc counter 8.9µM, NPC1 promoter act 0.089µM (no result: SMN2 splice up)
O=C(c1cnccn1)N1CCC2(CCCN(Cc3nccs3)C2)CC1	none (no result: Rab9 promoter act, ELG1 genotoxic, FLuc modulator, NPC1 promoter act)
Nc1nc(Cc2ccccc2)nc(Cc2ccccc2)c1-c1ccccc1	none (no result: Rab9 promoter act, ELG1 genotoxic, FLuc modulator, NPC1 promoter act)
COc1cccc(NC(=O)CNC(=O)c2ccccc2)c1	ELG1 genotoxic inconclusive
Cc1sc2nc(C)n(/N=C/N(C)C)c(=O)c2c1C	none (no result: SMN2 splice up, Luc counter)
O=C(O)CSc1c2c(nc3cc(C(=O)Nc4cccc(C(F)(F)F)c4)ccc13)CCC2	FLuc modulator 27µM (no result: SMN2 splice up, Luc counter)
O=C(O)COc1ccccc1/C=N/NC(=O)CNC(=O)c1ccc(F)cc1	none (no result: SMN2 splice up, Luc counter)
COc1cccc(-c2cc(C(F)(F)F)n3nc(N)nc3n2)c1	none
O=C(O)/C=C\c1c2ccc(=O)c(O)c-2oc2c(O)c(O)ccc12	none (no result: Rab9 promoter act, ELG1 genotoxic, FLuc modulator, NPC1 promoter act)
O=C(NCc1ccccn1)Nc1ccccc1	Rab9 promoter act 1.58µM, ELG1 genotoxic inconclusive, FLuc modulator 13.5µM, NPC1 promoter act inconclusive (no result: SMN2 splice up)
CC(=O)Nc1ccc(-c2csc(N/N=C\c3ccncc3)n2)cc1	FLuc modulator 7.6µM (no result: SMN2 splice up, Luc counter)
c1ccc(-c2nc(-c3cccnc3)cs2)cc1	Rab9 promoter act inconclusive, ELG1 genotoxic inconclusive, FLuc modulator 12µM, NPC1 promoter act inconclusive (no result: SMN2 splice up, Luc counter)
O=C(NN=Cc1ccccc1Cl)c1ccc(-n2cnnn2)cc1	none (no result: SMN2 splice up, Rab9 promoter act, FLuc modulator, Luc counter, NPC1 promoter act)
c1ccc(-c2cc(N3CCCCCC3)n[nH]2)cc1	SMN2 splice up inconclusive, Rab9 promoter act inconclusive, ELG1 genotoxic 16µM, FLuc modulator 21µM, NPC1 promoter act inconclusive
Cc1ccc(C(=O)COC(=O)c2ccccc2N2C(=O)C3C4CCC(C4)C3C2=O)cc1C (configuration not stated)	FLuc modulator 12µM
